Reference: PubChem BioAssay (NCATS)
Active and inactive are the calls of the source. The call rests on the fitted dose curve.

Experiment: qHTS drug screen for cell cycle checkpoint inhibitors in PARPi-resistant BRCA-mutant ovarian cancer cell lines. (AID 1963452)
Conditions: PEO1/OlaR viability, CellTiter-Glo luminescence, 96 h; stronger effect = lower value
Method in brief: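 PEO1, PEO4 and PEO1/OlaR ovarian cancer cells, 600 per well, exposed 96 h at 37C to a dilution series. Viability read by CellTiter-Glo luminescence, normalized to DMSO and empty wells; activity summarized as Z-AUC.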

Row | Structure (SMILES) | Z-AUC
1 | C[C@H](NC(=O)c1sccc1OCc1ccc(Cl)cc1)c1ccccc1 | 0.368 (inactive)
2 | CC#CCn1c(N2CCC[C@@H](N)C2)nc2c1c(=O)n(Cc1nc(C)c3ccccc3n1)c(=O)n2C | -0.285 (inactive)
3 | N#Cc1ccc(NC(=O)Nc2ccccc2Br)c2n[nH]nc12 | 1.45 (inactive)
4 | O=C(Nc1cccc(Br)c1)c1cccc(S(=O)(=O)N2CCCCCC2)c1 | -0.479 (inactive)
5 | CO[C@@H](C(=O)N1Cc2[nH]nc(NC(=O)c3ccc(N4CCN(C)CC4)cc3)c2C1)c1ccccc1 | -0.0482 (inactive)
6 | Nc1ncnc2ccccc12 | -0.0198 (inactive)
7 | COc1cc(N2CCC(N3CCN(C)CC3)CC2)ccc1Nc1ncnc(Nc2ccccc2S(=O)(=O)C(C)C)n1 | 0.282 (inactive)
8 | CS(=O)(=O)N(Cc1ccco1)CC(O)Cn1c2ccccc2c2ccccc21 (stereo not drawn) | 1.06 (inactive)
9 | COc1cc2ncnc(-n3nc(-c4ccccn4)nc3N)c2cc1OC | -0.168 (inactive)
10 | Clc1ccc(COC(Cn2ccnc2)c2ccc(Cl)cc2Cl)cc1 (stereo not drawn) | 0.343 (inactive)
11 | CC(C)OC(=O)C(C)(C)Oc1ccc(C(=O)c2ccc(Cl)cc2)cc1 | -0.547 (inactive)
12 | CCn1c(C(=O)N(C2CC2)C2CC2)cc2c3c(ncn3C)c(Nc3cc(C)n(C)n3)nc21 | 0.749 (inactive)
13 | CN(C)Cc1cccc(N=C(c2ccccc2)c2c(O)[nH]c3cc(C(=O)N(C)C)ccc23)c1 | -0.969 (inactive)
14 | CCNc1cc(NC2CCC(O)CC2)nc(Nc2ccc3c(ccn3Cc3ccccc3)c2)n1 (stereo not drawn) | 0.474 (inactive)
15 | O=c1cc(-c2cccc3c2Sc2ccccc2S3)oc(N2CCOCC2)c1 | 1.05 (inactive)
16 | O=C(CCCCCCC(=O)Nc1ccccc1)NO | -0.11 (inactive)
17 | CNC1CCC(N(Cc2cccc(-c3ccncc3)c2)C(=O)c2sc3c(F)ccc(F)c3c2Cl)CC1 (stereo not drawn) | -0.961 (inactive)

Row | Structure (SMILES) | Z-AUC
18 | COc1ccc2cccc(CCNC(C)=O)c2c1 | -0.374 (inactive)
19 | CN(C)Cc1ccc(-c2nc3cccc4c3n2CCNC4=O)cc1 | 0.426 (inactive)
20 | N[C@@]1(C(=O)O)CS(=O)(=O)[C@H]2[C@H](C(=O)O)[C@H]21 | -0.18 (inactive)
21 | NC(CO)(CO)CCc1ccc(Sc2cccc(OCc3ccccc3)c2)cc1Cl | 0.362 (inactive)
22 | Cc1ccn(-c2ccc(-c3ncco3)cc2)c(=O)c1-c1ccc2nc(N)ncc2c1 | 1.02 (inactive)
23 | CCc1ccc(OCc2ccccc2C(=O)Nc2ccc3nc(C)cc(N)c3c2)cc1 | -0.061 (inactive)
24 | COCCOc1nc(-c2ccc(Cl)c(Cl)c2)n(-c2ccc(NC(=O)CCl)cc2)n1 | -0.18 (inactive)
25 | CCOc1ccc(Nc2nc(-c3c(C)nc4ccccn34)cs2)cc1 | -0.0903 (inactive)
26 | COC(=O)[C@@H]1[C@H]2C[C@H]3c4[nH]c5ccccc5c4CCN3C[C@@H]2CC[C@@H]1O | 0.808 (inactive)
27 | COc1cc(Nc2ncc(F)c(Nc3ccc4c(n3)NC(=O)C(C)(C)O4)n2)cc(OC)c1OC | 0.179 (inactive)
28 | N[C@H](CSC(c1ccccc1)(c1ccccc1)c1ccccc1)C(=O)O | 0.731 (inactive)
29 | COc1cccc([C@@H](C)NCCCc2ccccc2Cl)c1 | 0.861 (inactive)
30 | c1cc(-c2sc(-c3ccncc3)c(-c3ccncc3)c2-c2ccncc2)ccn1 | 1.76 (inactive)
31 | COc1cccc(-c2cc(=O)c3ccccc3o2)c1N | -0.672 (inactive)
32 | CC(C)(C)c1cc(C(=O)O)c(NC(=O)Nc2ccc3[nH]ncc3c2)s1 | -0.548 (inactive)
33 | COc1ccc(-c2coc3cc(O)cc(O)c3c2=O)cc1 | 1.34 (inactive)
34 | CC(C)(C)C(=O)Oc1ccc2c(c1)nc(NC(=O)c1cccc([N+](=O)[O-])c1)n2CCCO | -0.205 (inactive)

Same assay, conditions: PEO1/OlaR viability, CellTiter-Glo luminescence, 96 h; measured here: PEO1 parental Z-AUC; stronger effect = lower value

Row | Structure (SMILES) | Z-AUC
35 | C[C@H](NC(=O)c1sccc1OCc1ccc(Cl)cc1)c1ccccc1 | -0.143
36 | CC#CCn1c(N2CCC[C@@H](N)C2)nc2c1c(=O)n(Cc1nc(C)c3ccccc3n1)c(=O)n2C | 0.131
37 | N#Cc1ccc(NC(=O)Nc2ccccc2Br)c2n[nH]nc12 | 0.952
38 | O=C(Nc1cccc(Br)c1)c1cccc(S(=O)(=O)N2CCCCCC2)c1 | 0.243
39 | CO[C@@H](C(=O)N1Cc2[nH]nc(NC(=O)c3ccc(N4CCN(C)CC4)cc3)c2C1)c1ccccc1 | 0.272
40 | Nc1ncnc2ccccc12 | 0.844
41 | COc1cc(N2CCC(N3CCN(C)CC3)CC2)ccc1Nc1ncnc(Nc2ccccc2S(=O)(=O)C(C)C)n1 | 0.069
42 | CS(=O)(=O)N(Cc1ccco1)CC(O)Cn1c2ccccc2c2ccccc21 (stereo not drawn) | 0.549
43 | COc1cc2ncnc(-n3nc(-c4ccccn4)nc3N)c2cc1OC | 0.627
44 | Clc1ccc(COC(Cn2ccnc2)c2ccc(Cl)cc2Cl)cc1 (stereo not drawn) | 0.179
45 | CC(C)OC(=O)C(C)(C)Oc1ccc(C(=O)c2ccc(Cl)cc2)cc1 | -0.458
46 | CCn1c(C(=O)N(C2CC2)C2CC2)cc2c3c(ncn3C)c(Nc3cc(C)n(C)n3)nc21 | 1.24
47 | CN(C)Cc1cccc(N=C(c2ccccc2)c2c(O)[nH]c3cc(C(=O)N(C)C)ccc23)c1 | -0.73
48 | CCNc1cc(NC2CCC(O)CC2)nc(Nc2ccc3c(ccn3Cc3ccccc3)c2)n1 (stereo not drawn) | 0.235
49 | O=c1cc(-c2cccc3c2Sc2ccccc2S3)oc(N2CCOCC2)c1 | 1.03
50 | O=C(CCCCCCC(=O)Nc1ccccc1)NO | -0.486
51 | CNC1CCC(N(Cc2cccc(-c3ccncc3)c2)C(=O)c2sc3c(F)ccc(F)c3c2Cl)CC1 (stereo not drawn) | -0.582

Row | Structure (SMILES) | Z-AUC
52 | COc1ccc2cccc(CCNC(C)=O)c2c1 | -0.478
53 | CN(C)Cc1ccc(-c2nc3cccc4c3n2CCNC4=O)cc1 | 0.483
54 | N[C@@]1(C(=O)O)CS(=O)(=O)[C@H]2[C@H](C(=O)O)[C@H]21 | 0.223
55 | NC(CO)(CO)CCc1ccc(Sc2cccc(OCc3ccccc3)c2)cc1Cl | -0.197
56 | Cc1ccn(-c2ccc(-c3ncco3)cc2)c(=O)c1-c1ccc2nc(N)ncc2c1 | 0.788
57 | CCc1ccc(OCc2ccccc2C(=O)Nc2ccc3nc(C)cc(N)c3c2)cc1 | -0.206
58 | COCCOc1nc(-c2ccc(Cl)c(Cl)c2)n(-c2ccc(NC(=O)CCl)cc2)n1 | 0.0816
59 | CCOc1ccc(Nc2nc(-c3c(C)nc4ccccn34)cs2)cc1 | -0.777
60 | COC(=O)[C@@H]1[C@H]2C[C@H]3c4[nH]c5ccccc5c4CCN3C[C@@H]2CC[C@@H]1O | 0.498
61 | COc1cc(Nc2ncc(F)c(Nc3ccc4c(n3)NC(=O)C(C)(C)O4)n2)cc(OC)c1OC | 0.902
62 | N[C@H](CSC(c1ccccc1)(c1ccccc1)c1ccccc1)C(=O)O | 0.902
63 | COc1cccc([C@@H](C)NCCCc2ccccc2Cl)c1 | 1.12
64 | c1cc(-c2sc(-c3ccncc3)c(-c3ccncc3)c2-c2ccncc2)ccn1 | 1.54
65 | COc1cccc(-c2cc(=O)c3ccccc3o2)c1N | -0.47
66 | CC(C)(C)c1cc(C(=O)O)c(NC(=O)Nc2ccc3[nH]ncc3c2)s1 | -0.418
67 | COc1ccc(-c2coc3cc(O)cc(O)c3c2=O)cc1 | 0.911
68 | CC(C)(C)C(=O)Oc1ccc2c(c1)nc(NC(=O)c1cccc([N+](=O)[O-])c1)n2CCCO | 0.0755
